As usually defined, the Inhibition is the drop in the measured response relative to a control, in per cent.

For experiment [1], the system named is Klebsiella pneumoniae. The note with it: Concentration 20 uM; ASSAY_TEST Inhibition of Bacterial Growth; detection method Absorption (OD600); MEDIA CAMHB; plate type 384well; NBS; CORNING #3640; time 18 hr.
For experiment [2], the system named is Candida albicans. As to conditions: 20 µM.
Experiment [3] relates to Cryptococcus neoformans. As to conditions: Concentration 20 uM; ASSAY_TEST Inhibition of Fungal Growth; detection method Resazurin; Absorption (OD600-OD570); plate type 384well; NBS; CORNING #3640. Background: Resazurin is reduced to fluorescent resorufin, in cell work by metabolically active cells.

Measured potencies and affinities stand elsewhere.

Take `Cl.c1ccc(C[C@@H]2CN(c3nccc(Oc4ccc(-n5ccnc5)cc4)n3)CCN2)cc1`: the Inhibition in experiment [1] is 13.63%; in experiment [2], 3.57%; in experiment [3] it was -6.59%.
In the same order, the values of `CS(=O)(=O)N1CCC(CCn2nc(Cc3cccc4ccccc34)c3c(N)ncnc32)CC1` are 2.11%, 3.38% and -7.27%.
In the same order, the values of `Cc1ccc(NC(=O)c2cc(S(=O)(=O)NC(C)(C)C)ccc2C)nc1` are 13.76%, 1.54% and -5.42%.
The like results for `CCOc1ccccc1NC(C)C(=O)Nc1cc(C(F)(F)F)ccc1N1CCOCC1` (configuration not stated) were, in that order, 14.66%, 4.33% and -7.7%.
On to `Nc1nccc2ccc(Oc3ccncc3)cc12`, for which the results for the Inhibition in experiment [1], in experiment [2] and in experiment [3] were 18.43%, 1.98% and -6.05%, respectively.
In the same order, the values of `Cc1cc(C(=O)Nc2cnn(Cc3ccc(Cl)cc3Cl)c2)no1` are -11.81%, 11.5% and -4.75%.
The like results for `COCC(C)NC(=O)CSc1ncnc2sc(-c3ccccc3)cc12` (configuration not stated) were, in that order, 18.05%, 9.04% and 0.58%.
As for `COc1cncc(-c2cncc(N3CCN(c4ccncc4)CC3)n2)c1`, the Inhibition in experiment [1] stood at 19.7%; in experiment [2], 3.12%; in experiment [3], 4.32%.
The like results for `COc1ccc(C2=NN(C3CCCCCC3)C(=O)[C@@H]3CC=CC[C@H]23)cc1OCCCCOc1ccc(-c2nnn[nH]2)cc1` were, in that order, 8.89%, 6.64% and -7.83%.
In the same order, the values of `CN1CCCC1CCO[C@](C)(c1ccccc1)c1ccc(Cl)cc1.O=C(O)/C=C/C(=O)O` (some centres not stated) are 21.77%, 1.54% and -7.21%.
In the same order, the values of `CNC(=O)CNc1nc(-c2ccccn2)nc2scc(-c3ccccc3)c12` are 15.46%, 0.88% and -5.07%.
For the molecule `OCCc1ccc(Nc2nccc(-c3nnc4ccccn34)n2)cc1`, the Inhibition in experiment [1] was 15.28%; in experiment [2], 3.06%; in experiment [3] it was -9.75%.
The like results for `Cc1noc(C)c1C(=O)N1CCCC(c2[nH]c3c(C)cccc3c2-c2ccncc2)C1` (configuration not stated) were, in that order, 18.77%, 4.29% and -7.96%.
In the case of `COc1ccc(-c2nn(C(C)C)c3ncnc(N)c23)cc1OC`, the Inhibition was 10.07% in experiment [1], 2.58% in experiment [2] and -0.18% in experiment [3].
The like results for `COc1ccc(-c2cnc3ccc(N4CCCC4)nn23)cc1OC` were, in that order, 12.07%, 4.32% and -8.28%.
Turning to `COc1cccc(OCC(=O)c2ccc(Br)cc2)c1`, the values for the Inhibition in experiment [1], in experiment [2] and in experiment [3] were -4.37%, 4.44% and -12.88%, respectively.
In the same order, the values of `COc1cc(C2=NCCN2)ccc1-c1cn(-c2cccc(C3=NCCN3)c2)nn1` are 15.15%, 2.69% and 3.58%.
The like results for `NCC(=O)N1CCn2c(nc(-c3ccccc3)c2Nc2ccc3c(c2)OCO3)C1` were, in that order, 4.52%, 3.31% and 7.53%.
As to `Brc1c(-c2ccc3c(c2)OCO3)nc2ncccn12`, the Inhibition is 12.72% in experiment [1], 3.56% in experiment [2] and -13.08% in experiment [3].
In the same order, the values of `CNC1C(OC2C(OC3C(O)C(O)C(NC(=N)N)C(O)C3NC(=N)N)OC(C)C2(O)C=O)OC(CO)C(O)C1O.CNC1C(OC2C(OC3C(O)C(O)C(NC(=N)N)C(O)C3NC(=N)N)OC(C)C2(O)C=O)OC(CO)C(O)C1O.O=S(=O)(O)O.O=S(=O)(O)O.O=S(=O)(O)O` (configuration not stated) are -10.2%, 2.09% and -8.51%.
The like results for `CCN(CC)C(=O)N1CCN(C)CC1` [DIETHYLCARBAMAZINE] were, in that order, 16.19%, 2.79% and -5.92%.
In the same order, the values of `O=C(Nc1nnc(S)s1)c1cc(Br)ccc1Cl` are 6.18%, 4.73% and -3.6%.
Turning to `N=C(N)c1ccc(-c2cc(-c3ccccc3)on2)cc1`, the Inhibition is 18.39% in experiment [1], 3.34% in experiment [2] and -9.38% in experiment [3].
The like results for `COc1ccccc1C(C)NCC(=O)Nc1cc(C(F)(F)F)ccc1Cl` (configuration not stated) were, in that order, 14.48%, 1.66% and -4.09%.
The like results for `O=C(NCCc1ccccc1)c1cc(-c2cccnc2)cnc1NCC1CC1` were, in that order, -2.11%, 6.13% and -7.61%.
In the same order, the values of `CC(C)(C)c1cnc(NC(=O)c2ccccc2O)s1` are 10.5%, 11.6% and 5.21%.
As to `CCCCS(=O)(=O)Nc1ccc2cnn(C)c2c1`, the Inhibition in experiment [1] was 10.18%; in experiment [2], 2.57%; in experiment [3] it was -4.93%.
The like results for `Cc1cccc(-c2nc(Nc3ccncn3)c3sccc3n2)n1` were, in that order, 15.76%, 3.59% and 61.44%.
On to `O=C(NCc1cc(Cl)cc(Cl)c1)c1c(C(F)(F)F)nc2ccccn12`, for which the Inhibition in experiment [1] was 15.19%; in experiment [2], 8.03%; in experiment [3] it was -5.43%.

The values above are taken from ChEMBL document CHEMBL4513149, “CO-ADD screening of MMV (CH) - MMV compounds” (2021).
